Here are results for four sequences from article PMC8384837, “Expanding the binding specificity for RNA recognition by a PUF domain”.

In the test the target is PUM1 PUF domain R5-RRS (Homo sapiens, UniProt Q14671 828-1176, C1007R;Q1011S). Description: yeast three-hybrid, YBZ-1, SC-Leu-His + 0.5 mM 3-AT, 4 days. The following applies: tags: N-Gal4 AD-HA kept; label: inside an RPR1-promoter hybrid RNA with tandem MS2 sites; ssRNA. The essentials: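 The interaction score is the log change in how often each variant appears, from input to selection. Frequencies came from PCR-amplified, Illumina-sequenced repeat regions of Pumilio-1 PUF domain libraries grown in strain YBZ-1 (LexA–MS2 coat fusion, HIS3 reporter) alongside matching RNA elements. Input plates were SC-Leu and selection plates were SC-Leu-His + 0.5 mM 3-AT, each for four days, and the log2 calculation used a pseudocount of 1 where a variant was absent.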
Sequence of PUM1 PUF domain R5-RRS (Q14671 828-1176 C1007R/Q1011S): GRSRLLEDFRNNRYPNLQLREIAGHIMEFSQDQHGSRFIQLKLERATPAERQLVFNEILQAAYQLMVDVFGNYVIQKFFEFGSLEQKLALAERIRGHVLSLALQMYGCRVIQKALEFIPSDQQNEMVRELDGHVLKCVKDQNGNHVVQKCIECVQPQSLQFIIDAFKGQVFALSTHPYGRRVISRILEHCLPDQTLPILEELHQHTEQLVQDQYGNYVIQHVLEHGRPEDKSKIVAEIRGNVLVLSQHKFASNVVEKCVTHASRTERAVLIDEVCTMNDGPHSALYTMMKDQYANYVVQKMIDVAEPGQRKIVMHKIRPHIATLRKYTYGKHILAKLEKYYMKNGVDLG
On to “GGCUAGAACUAGUGGAUCCCCCGGCGCCCGGCGGCUCGAGCCCGGGUAAGUGUGAAUAGUCUGCAUGCCGCCGGGCGCCAUGCCUGCAGGUCGACUCUAGAAAACAUG”, for which the binding signal is 1.53 log2 enrichment (interaction score).

With “GGCUAGAACUAGUGGAUCCCCCGGCGCCCGGCGGCUCGAGCCCGGGUAAGUGUAAAUAGUCUGCAUGCCGCCGGGCGCCAUGCCUGCAGGUCGACUCUAGAAAACAUG”, the binding signal was 2.42 log2 enrichment (interaction score).

On to “GGCUAGAACUAGUGGAUCCCCCGGCGCCCGGCGGCUCGAGCCCGGGUAAGUGUCAAUAGUCUGCAUGCCGCCGGGCGCCAUGCCUGCAGGUCGACUCUAGAAAACAUG”, for which the binding signal is 4.44 log2 enrichment (interaction score).

For “GGCUAGAACUAGUGGAUCCCCCGGCGCCCGGCGGCUCGAGCCCGGGUAAGUGUUAAUAGUCUGCAUGCCGCCGGGCGCCAUGCCUGCAGGUCGACUCUAGAAAACAUG”, the binding signal is 4.6 log2 enrichment (interaction score).
